{"source": "PubChem BioAssay (EPA / NIEHS)", "note": "Where a structure was tested more than once in an assay, its records may differ in their call. Activity calls are given as the source filed them. How the source made its calls: active means hit-call score of the fitted dose curve at least 0.9, where 1 is the maximum; inactive means score below 0.9."}
{"read-out": "Tumor necrosis factor receptor 1 (TNFRSF1A), TNFRSF1A (gene 7132)", "test": "LTEA_HepaRG_TNFRSF1A: Life Technologies and Expression Analysis (LTEA) Assay for Tumor necrosis factor receptor 1 (TNFRSF1A) using HepaRG (AID 2283535)", "details": "mRNA level, 48 h; actives raise or lower the signal", "experimental": "LTEA_HepaRG is a cell based, multiplexed-readout assay that uses HepaRG, a human liver cell line, with measurements taken at 48 hours after chemical dosing on a 96-well plate.LTEA_HepaRG_TNFRSF1A is one of 102 assay component(s) measured in the LTEA HepaRG cell culture assay. It is a marker of Cell proliferation, survival, death.Data from the assay component LTEA_HepaRG_TNFRSF1A was analyzed into 1 endpoint. This assay endpoint, LTEA_HepaRG_TNFRSF1A, was analyzed with bidirectional fitting relative to DMSO as the negative control and baseline of activity. Using a type of inducible reporter, measures of mRNA induction for gain or loss-of-signal activity can be used to understand regulation of transcription factor activity. To generalize the intended target to other relatable targets, this assay endpoint is annotated to the cytokine receptor intended target family, where the subfamily is TNF receptor.\nA total of 1060 chemcials from the ToxCast library were tested in eight-point concentration-response experiments. Cell culture and cytotoxicity assays were conducted at Thermo Fisher Scientific's Custom Services facility (Madison, WI). A single lot of human HepaRG cells (Thermo Fisher Scientific, Frederick, MD) was used for the cell culture experiments. 96-well format collagen type I coated plates of human HepaRG cells were prepared using established methods. Briefly, cryopreserved HepaRG cells were thawed, plated at a density of approximately 100,000 cells/well in HepaRG Thaw, Plate, and General Purpose media (HPRG770, Thermo Fisher Scientific), and incubated for 48 hours. 0.5% DMSO was selected as vehicle control to balance the requisite need of DMSO in HepaRG cultures to maintain differentiation (for example, baseline metabolism, proportions of hepatocytes vs. cholangiocytes), while enabling further hepatic receptor pathway activation (for example, PXR and CAR) in response to chemical exposure. 48 hours after plating, the culture medium was replaced with HepaRG Serum-Free Incudtion Media. Cells were exposed to each test chemical in duplicate and maintained in CO2 incubators for another 48 hours. Chemical plates were thawed to room temperature and 200x concentrations of treatment groups were prepared. 8-point conentration-reponse curves were made with the highest exposure at 100 uM, followed by half-log dilutions, all in 0.5% DMSO. Each test plate contained variouse controls, induction positive controls (1mM phenobarbital), cytotoxicity positive controls ([…] aflatoxin B1), vehicle controls (0.5% DMSO), and total lysis controls (0.5% DMSO). Cell morphology images were taken using an Essen IncuCyte FLR automated microscope, with six 96-well plates imaged in about 24 minutes. Images were captured and exported and JPEG files. Spent culture media was transfered to black-well plates for the LDH assay, and remaining media was sorted at -80 C for later use. Cells were treated with RLT buffer and frozen until shipped for gene expression analysis. Total RNA was isolated from the cell suspension in 75 uL of Buffer RLT (Qiagen, Germantown, MD 20874) by Quintiles/Expression Analysis (Durham, NC) using a custom isolation procedure. Total RNA from each plate well was transferred to a preamplification plate. Fluidigm's 96.96 Dynamic ArrayTM (Fluidigm, Amsterdam, the Netherlands) technology was used for gene expression analyses by quantitative reverse transcription polymerase chain reaction (qRT-PCR, performed by Quintiles/Expression Analysis, Durham, NC)89. Standard TaqManTM Assays (Applied Biosystems/ThermoFisher Scientific, Foster City, CA) were used to assess the expression of 93 genes selected based on their selectivity and sensitivity to important hepatic receptors known to be modulated by environmental chemicals; importance in human hepatocyte functionality; and hepatotoxicity. […]"}
{"smiles": "CCON=C(CC)C1=C(O)CC(c2c(C)cc(C)cc2C)CC1=O", "note": "(stereo not given)", "outcome": "inactive"}
{"smiles": "COC(=O)c1ccccc1C(=O)OC", "outcome": "inactive"}
{"smiles": "C#CCOS(=O)OC1CCCCC1Oc1ccc(C(C)(C)C)cc1", "note": "(stereo not given)", "AC50": "26.1 µM (active)"}
{"smiles": "CC1=C(C(=O)Nc2ccccc2)SCCO1", "outcome": "inactive"}
{"smiles": "CC(C)(C)c1ccc(CSc2cnn(C(C)(C)C)c(=O)c2Cl)cc1", "outcome": "inactive"}
{"smiles": "CCOC(=O)CC(SP(=S)(OC)OC)C(=O)OCC", "note": "(stereo not given)", "outcome": "inactive"}
{"smiles": "CCNc1nc(Cl)nc(NC(C)C)n1", "outcome": "inactive"}
{"smiles": "COP(N)(=O)SC", "note": "(stereo not given)", "outcome": "inactive"}
{"smiles": "CNC(=O)ON=CC(C)(C)SC", "outcome": "inactive"}
{"smiles": "COc1cnc(OC)n2nc(NS(=O)(=O)c3c(OCC(F)F)cccc3C(F)(F)F)nc12", "outcome": "inactive"}
{"smiles": "C=CC1(C)OC(=O)N(c2cc(Cl)cc(Cl)c2)C1=O", "note": "(stereo not given)", "outcome": "inactive"}
{"smiles": "N#Cc1cc(Br)c(O)c(Br)c1", "AC50": "16.9 µM (active)"}
{"smiles": "COC(=O)C=C(C)OP(=O)(OC)OC", "outcome": "inactive"}
{"smiles": "O=C(O)c1nc(Cl)ccc1Cl", "outcome": "inactive"}
{"smiles": "OC(c1ccc(Cl)cc1)(c1cncnc1)c1ccccc1Cl", "note": "(stereo not given)", "outcome": "inactive"}
{"smiles": "CCc1nn(C)c(C(=O)NCc2ccc(C(C)(C)C)cc2)c1Cl", "AC50": "27.4 µM (active)"}
{"smiles": "COC(=O)C(C)Oc1ccc(Oc2ccc(Cl)cc2Cl)cc1", "note": "(stereo not given)", "outcome": "inactive"}
{"smiles": "CCCCOC(=O)c1ccccc1C(=O)OCCCC", "outcome": "inactive"}
{"smiles": "Cc1c(F)c(F)c(COC(=O)C2C(/C=C(\\Cl)C(F)(F)F)C2(C)C)c(F)c1F", "note": "(stereo not given)", "outcome": "inactive"}
{"smiles": "COc1nc(NC(C)C)nc(NC(C)C)n1", "outcome": "inactive"}
{"smiles": "CC(Oc1ccc(Cl)cc1Cl)C(=O)O", "note": "(stereo not given)", "outcome": "inactive"}
{"smiles": "C=CCC1=C(C)[C@@H](OC(=O)[C@@H]2[C@@H](C=C(C)C)C2(C)C)CC1=O", "outcome": "inactive"}
{"smiles": "CS/C(C)=N/OC(=O)N(C)SN(C)C(=O)O/N=C(\\C)SC", "outcome": "inactive"}
{"smiles": "CN(C)C(=S)SSC(=S)N(C)C", "outcome": "inactive"}
{"smiles": "CC1COC(Cn2cncn2)(c2ccc(Oc3ccc(Cl)cc3)cc2Cl)O1", "note": "(stereo not given)", "AC50": "72.2 µM (active)"}
{"smiles": "N#CC(CCc1ccc(Cl)cc1)(Cn1cncn1)c1ccccc1", "note": "(stereo not given)", "outcome": "inactive"}
{"smiles": "CCCCC(CC)COC(=O)c1ccccc1C(=O)OCC(CC)CCCC", "note": "(stereo not given)", "outcome": "inactive"}
{"smiles": "CCOC(=O)C(Cl)Cc1cc(-n2nc(C)n(C(F)F)c2=O)c(F)cc1Cl", "note": "(stereo not given)", "outcome": "inactive"}
{"smiles": "Cc1cc(Cl)ccc1OCC(=O)O", "outcome": "inactive"}
{"smiles": "CCCN(CCC)c1c([N+](=O)[O-])cc(S(N)(=O)=O)cc1[N+](=O)[O-]", "AC50": "82.1 µM (active)", "outcome": "inactive"}
{"smiles": "CCNc1nc(Cl)nc(NCC)n1", "outcome": "inactive"}
{"smiles": "CCOc1cc(Oc2ccc(C(F)(F)F)cc2Cl)ccc1[N+](=O)[O-]", "outcome": "inactive"}
{"smiles": "CO/C=C(/C(=O)OC)c1ccccc1Oc1cc(Oc2ccccc2C#N)ncn1", "outcome": "inactive"}
{"smiles": "Fc1ccc(Oc2ccnc3cc(Cl)cc(Cl)c23)cc1", "outcome": "inactive"}
{"smiles": "CC(C)C1(C)N=C(c2nc3ccccc3cc2C(=O)O)NC1=O", "note": "(stereo not given)", "outcome": "inactive"}
{"smiles": "O=C(Nc1ccccc1)Nc1ccnc(Cl)c1", "AC50": "96.7 µM (active)"}
{"smiles": "Cc1ccc(-c2c(Cl)nc(C#N)n2S(=O)(=O)N(C)C)cc1", "AC50": "34.9 µM (active)"}
{"smiles": "COC(=O)N(OC)c1ccccc1COc1ccn(-c2ccc(Cl)cc2)n1", "AC50": "77.1 µM (active)"}
{"smiles": "N#Cc1nn(-c2c(Cl)cc(C(F)(F)F)cc2Cl)c(N)c1S(=O)C(F)(F)F", "note": "(stereo not given)", "outcome": "inactive"}
